# About 83,000 compounds went through this panel and 20% of them were active in at least one assay; those are over-represented in the sample as a whole.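 Testing used 96-well plates and a 48-hour single-concentration exposure. Example: -40 means 40% of the starting cells died.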 Activity calls are given as the source filed them. Rule for the calls: active = growth percent below 10; inactive = the rest.
# Tested on: HL-60(TB) leukemia
# Experiment: NCI-60 one-dose screen, 48 h (100 = growth as untreated, 0 = no growth, -100 = all killed)
# Details: 10 µM unless noted
row,Compound,growth
1,Cc1ccc(-c2nc(N3CCNCC3)c3oc(-c4ccc(C)cc4)nc3n2)cc1,-69.3% (active)
2,COc1cc(C2C=C(C)N=C3SC=NN32)cc(OC)c1OC (stereo not given),94.7% (inactive)
3,O=C1NC(=O)c2c(CCCSc3nc4ccccc4c(=O)n3CCc3ccccc3)cccc21,111% (inactive)
4,CCN(CC)CCN1C(=O)c2c(c(C)c3c(oc4cc(OC)ccc43)c2C)C1=O,85.8% (inactive)
5,Nc1nccc2c1ccn2-c1cccc(NC(=O)c2ccc(N3CCOCC3)c(C(F)(F)F)c2)c1,-3.75% (active)
6,CC1(Cc2ccccc2)CC2=C(C(=O)O1)C(c1ccccc1)NC(=O)N2 (stereo not given),-25.1% (active)
7,Cc1cc(C(=O)Nc2cc(Nc3ncccc3-c3ncnc4nc[nH]c34)ccc2F)cc(C(C)(C)C#N)c1,26.4% (inactive)
8,CC(C(=O)O)n1c(O)c(C=Nc2cccnc2)sc1=S (stereo not given),82.3% (inactive)
9,Nc1n[nH]c2cccc(C#Cc3cccc(NC(=O)c4ccc(N5CCOCC5)c(C(F)(F)F)c4)c3)c12,2.04% (active)
10,CCCCCCCCCCNC(=O)CI,19.3% (inactive)
11,Clc1ccc(-c2noc(/C=C\c3ccccc3)n2)cc1,94% (inactive)
12,Cl[C@@H]1CCO[C@H](c2cc3ccccc3c3ccccc23)C1,92.9% (inactive)
13,COc1ccccc1NC(=O)C1=C(C)NC(C)=C(C(=O)Nc2ccccc2OC)C1c1cccc([N+](=O)[O-])c1,66.7% (inactive)
14,CCC(c1cccc(Br)c1)C(C(=O)O)c1ccc(OC)cc1 (stereo not given),96.2% (inactive)
15,S=C1CCCCCN1,107% (inactive)
16,O=C1c2cc(Br)ccc2Oc2cc([N+](=O)[O-])ccc2N1c1ccc(I)cc1F,81.2% (inactive)
17,CCOC(=O)C1=C(C)NC(=O)NC1c1cc(=O)oc2ccc(C)cc12 (stereo not given),97.6% (inactive)
18,COc1ccc2sc3c(NCCCN)nc4ccccc4c3c(=O)c2c1,2.17% (active)
19,CN(C)c1ccc(Nc2c3ccccc3nc3cc(NC(=O)CCN4CCCC4)ccc23)cc1,-57.9% (active)
20,CCC(C)CC(CC)NCCN1CCN(C(CC)CC(C)CC)C1=S (stereo not given),39.8% (inactive)

row,Compound,growth
1,CC(=O)Nc1ccc(C(=O)COc2cccc(/C=C3\CCc4ccccc4C3=O)c2)cc1,89.2% (inactive)
2,C=CC(=O)Nc1cccc(-c2nc(SC)nc(NCCN3CCOCC3)c2C#N)c1,94.9% (inactive)
3,COc1cc2cn3c4ccc(O)cc4nc(N)c3c2cc1OC,24.5% (inactive)
4,COc1cc(Cn2ccc3c2-c2oncc2CC3)cc(OC)c1,16.6% (inactive)
5,Cc1cc2nc3c4ccc(Br)cc4n(CCN(C)C)c3nc2cc1C,3.73% (active)
6,CCOC(=O)c1[nH]c(C)c(C(=O)O)c1C,91.6% (inactive)
7,CC(=O)Nc1c(Cl)cc(Cl)c2c1Cc1cc([N+](=O)[O-])ccc1-2,89.8% (inactive)
8,S=C(Nc1ccc(Cl)cc1)Nc1ccc(Cl)cc1 (tested in a mixture with another compound),8.57% (active)
9,CN(C)Cc1cccs1,104% (inactive)
10,CCCCCCCCCCCCCCNCc1ccccc1,51.9% (inactive)
11,[2H]C([2H])([2H])Oc1ccc(F)cc1/C=C/C(=O)/C=C(/C=C/c1cc(F)ccc1OC([2H])([2H])[2H])OB(F)F,30.1% (inactive)
12,COc1ccc(C2CC(c3ccc(OC)cc3OC)=NN2c2ccc(S(N)(=O)=O)cc2)cc1 (stereo not given),61.2% (inactive)
13,Cc1cc(O)ccc1Sc1ccccc1[N+](=O)[O-],115% (inactive)
14,Cc1ccccc1NC(=O)c1cc2ccccc2cc1O,0.175% (active)
15,CCOC(=O)C#Cc1c(C(=O)OCC)nnn1Cc1ccc([N+](=O)[O-])cc1,55.4% (inactive)
16,O=C(CSc1nc2ccc([N+](=O)[O-])cc2[nH]1)Nc1cccc(Cl)c1,16.9% (inactive)
17,CCc1ccc(C(=Nc2ccc(N(C)C(=O)CN3CCN(C)CC3)cc2)c2c(O)[nH]c3ccc(C(=O)OC)cc23)cc1,-67% (active)
18,Nc1cc(Br)c(-c2nnc(CCC(=O)c3nc4ccccc4[nH]3)o2)c(Br)c1,88% (inactive)
19,CN(C)CCCn1c2c(c3ccc(-c4ccn[nH]4)cc3c1=O)C(=O)c1ccccc1-2,-7.99% (active)
20,CCCCCCCCCCCCCCCCCC1=NC(C)(C)CN1CC(C)O (stereo not given),61% (inactive)

# From PubChem BioAssay (NCI)
